Measurements reported in the supplement of paper PMC8728848.
The full list was thinned out, with the strongest signals kept by preference.

Key:
Assay in all cases: glycan array binding signal (z-score within array); higher = stronger binding
Settings in all cases: glycan notation: IUPAC condensed, linker removed
[1] = molecular target: Fuc(a1-2)Gal(b1-3)GlcNAc(b1-2)Man(a1-3)[Fuc(a1-2)Gal(b1-3)GlcNAc(b1-2)Man(a1-6)]Man(b1-4)GlcNAc(b1-4)GlcNAc
Procedure, shortened: (§1)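 The Consortium for Functional Glycomics database supplied 3228 glycan arrays, of which those lacking an available protein sequence were dropped. The binding signal, a within-array Z-score, was averaged across arrays of the same protein sequence and across linkers. Negative scores can be read as non-binding.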

[2] = molecular target: Fuc(a1-2)Gal(b1-4)GlcNAc
Procedure, shortened: as §1

[3] = molecular target: Fuc(a1-2)Gal(b1-4)GlcNAc(b1-2)[Fuc(a1-2)Gal(b1-4)GlcNAc(b1-4)]Man(a1-3)[Fuc(a1-2)Gal(b1-4)GlcNAc(b1-2)Man(a1-6)]Man(b1-4)GlcNAc(b1-4)GlcNAc
Procedure, shortened: as §1

[4] = molecular target: Fuc(a1-2)Gal(b1-4)GlcNAc(b1-3)Gal(b1-4)GlcNAc
Procedure, shortened: as §1

[5] = molecular target: Fuc(a1-2)Gal(b1-4)[Fuc(a1-3)]GlcNAc
Procedure, shortened: as §1

[6] = molecular target: Fuc(a1-2)[Gal(a1-3)]Gal(b1-3)GlcNAc(b1-3)GalNAc
Procedure, shortened: as §1

[7] = molecular target: Fuc(a1-2)[Gal(a1-3)]Gal(b1-4)GlcNAc(b1-3)[Fuc(a1-2)[Gal(a1-3)]Gal(b1-4)GlcNAc(b1-6)]GalNAc
Procedure, shortened: as §1

[8] = molecular target: Fuc(a1-2)[Gal(a1-3)]Gal(b1-4)[Fuc(a1-3)]GlcNAc(b1-3)GalNAc
Procedure, shortened: as §1

[9] = molecular target: Fuc(a1-2)[GalNAc(a1-3)]Gal(b1-3)GlcNAc
Procedure, shortened: as §1

[10] = molecular target: Fuc(a1-2)[GalNAc(a1-3)]Gal(b1-4)GlcNAc(b1-3)Gal(b1-4)GlcNAc
Procedure, shortened: as §1

[11] = molecular target: Fuc(b1-3)GlcNAc
Procedure, shortened: as §1

[12] = molecular target: Gal(a1-3)Gal(b1-4)GlcNAc(b1-2)Man(a1-3)[Gal(a1-3)Gal(b1-4)GlcNAc(b1-2)Man(a1-6)]Man(b1-4)GlcNAc(b1-4)GlcNAc
Procedure, shortened: as §1

[13] = molecular target: Gal(b1-2)Gal
Procedure, shortened: as §1

[14] = molecular target: Gal(b1-3)Gal(b1-4)GlcNAc
Procedure, shortened: as §1

[15] = molecular target: Gal(b1-3)Gal(b1-4)GlcNAc(b1-2)Man(a1-3)[Gal(b1-3)Gal(b1-4)GlcNAc(b1-2)Man(a1-6)]Man(b1-4)GlcNAc(b1-4)GlcNAc
Procedure, shortened: as §1

[16] = molecular target: Gal(b1-3)GlcNAc
Procedure, shortened: as §1

[17] = molecular target: Gal(b1-3)GlcNAc(b1-3)GalNAc
Procedure, shortened: as §1

[18] = molecular target: Gal(b1-3)GlcNAc6S
Procedure, shortened: as §1

[19] = molecular target: Gal(b1-3)[Neu5Ac(a2-6)]GalNAc
Procedure, shortened: as §1

[20] = molecular target: Gal(b1-4)GalNAc(b1-3)[Fuc(a1-2)]Gal(b1-4)GlcNAc
Procedure, shortened: as §1

[21] = molecular target: Gal(b1-4)GlcNAc(b1-2)Man(a1-6)Man(b1-4)GlcNAc(b1-4)GlcNAc
Procedure, shortened: as §1

[22] = molecular target: Gal(b1-4)GlcNAc(b1-2)Man(a1-6)[GlcNAc(b1-2)Man(a1-3)]Man(b1-4)GlcNAc(b1-4)GlcNAc
Procedure, shortened: as §1

[23] = molecular target: Gal(b1-4)GlcNAc(b1-3)Gal(b1-4)Glc
Procedure, shortened: as §1

[24] = molecular target: Gal(b1-4)GlcNAc(b1-3)Gal(b1-4)GlcNAc(b1-3)Gal(b1-4)GlcNAc(b1-3)Gal(b1-4)GlcNAc(b1-2)Man(a1-3)[Gal(b1-4)GlcNAc(b1-3)Gal(b1-4)GlcNAc(b1-3)Gal(b1-4)GlcNAc(b1-3)Gal(b1-4)GlcNAc(b1-2)Man(a1-6)]Man(b1-4)GlcNAc(b1-4)[Fuc(a1-6)]GlcNAc
Procedure, shortened: as §1

[25] = molecular target: Gal(b1-4)GlcNAc(b1-3)Gal(b1-4)GlcNAc(b1-3)Gal(b1-4)GlcNAc(b1-3)Gal(b1-4)GlcNAc(b1-3)Gal(b1-4)GlcNAc(b1-3)Gal(b1-4)GlcNAc(b1-2)Man(a1-3)[Gal(b1-4)GlcNAc(b1-3)Gal(b1-4)GlcNAc(b1-3)Gal(b1-4)GlcNAc(b1-3)Gal(b1-4)GlcNAc(b1-3)Gal(b1-4)GlcNAc(b1-3)Gal(b1-4)GlcNAc(b1-2)Man(a1-6)]Man(b1-4)GlcNAc(b1-4)GlcNAc
Procedure, shortened: as §1

[26] = molecular target: Gal(b1-4)GlcNAc(b1-3)Gal(b1-4)GlcNAc(b1-3)GalNAc
Procedure, shortened: as §1

[27] = molecular target: Gal(b1-4)GlcNAc(b1-3)Gal(b1-4)GlcNAc(b1-3)[Gal(b1-4)GlcNAc(b1-3)Gal(b1-4)GlcNAc(b1-6)]GalNAc
Procedure, shortened: as §1

[28] = molecular target: Gal(b1-4)GlcNAc(b1-3)[Gal(b1-4)GlcNAc(b1-6)]GalNAc
Procedure, shortened: as §1

[29] = molecular target: Gal(b1-4)GlcNAc6P
Procedure, shortened: as §1

B1: AAL (Agrocybe aegerita), Q6WY08 (protein)
chain: MQGVNIYNISAGTSVDLAAPVTTGDIVTFFSSALNLNAGAGNPNNTTLNLFAENGAYLLHIAFRLQENVIIFNSRQPDGPWLVEQRVSDVANQFAGIDGKAMVTVFDHGDKYQVVINEKTVIQYTKQISGLTLSLSYNATEETSIFSTVVEAVTYTGLALEHHHHHH
Q: How did the “glycan array binding signal (z-score)” value [1] turn out when B1 was run?
A: -0.105

Q: And the “glycan array binding signal (z-score)” value [2]?
A: -0.146

Q: And the “glycan array binding signal (z-score)” value [3]?
A: -0.119

Q: What about the “glycan array binding signal (z-score)” value [4] of the same binder?
A: -0.138

Q: What about the “glycan array binding signal (z-score)” value [5] of the same binder?
A: -0.147

Q: And the “glycan array binding signal (z-score)” value [6]?
A: -0.119

Q: What about the “glycan array binding signal (z-score)” value [7] of the same binder?
A: -0.138

Q: What about the “glycan array binding signal (z-score)” value [8] of the same binder?
A: -0.136

Q: What about the “glycan array binding signal (z-score)” value [9] of the same binder?
A: -0.152

Q: What about the “glycan array binding signal (z-score)” value [10] of the same binder?
A: -0.112

Q: And the “glycan array binding signal (z-score)” value [11]?
A: -0.123

Q: And the “glycan array binding signal (z-score)” value [12]?
A: 7.5

Q: What about the “glycan array binding signal (z-score)” value [13] of the same binder?
A: -0.141

Q: And the “glycan array binding signal (z-score)” value [14]?
A: -0.135

Q: What about the “glycan array binding signal (z-score)” value [15] of the same binder?
A: 6.91

Q: And the “glycan array binding signal (z-score)” value [16]?
A: -0.146

Q: What about the “glycan array binding signal (z-score)” value [17] of the same binder?
A: -0.149

Q: What about the “glycan array binding signal (z-score)” value [18] of the same binder?
A: -0.129

Q: What about the “glycan array binding signal (z-score)” value [19] of the same binder?
A: -0.159

Q: What about the “glycan array binding signal (z-score)” value [20] of the same binder?
A: -0.135

Q: What about the “glycan array binding signal (z-score)” value [21] of the same binder?
A: -0.162

Q: What about the “glycan array binding signal (z-score)” value [22] of the same binder?
A: -0.145

Q: What about the “glycan array binding signal (z-score)” value [23] of the same binder?
A: -0.142

Q: What about the “glycan array binding signal (z-score)” value [24] of the same binder?
A: -0.096

Q: And the “glycan array binding signal (z-score)” value [25]?
A: -0.099

Q: And the “glycan array binding signal (z-score)” value [26]?
A: -0.131

Q: What about the “glycan array binding signal (z-score)” value [27] of the same binder?
A: -0.125

Q: What about the “glycan array binding signal (z-score)” value [28] of the same binder?
A: -0.153

Q: And the “glycan array binding signal (z-score)” value [29]?
A: -0.163
